Source: ChEMBL document CHEMBL4888484, “Replenishing the malaria drug discovery pipeline: Screening and hit evaluation of the MMV Hit Generation Library 1 (HGL1) against asexual blood stage Plasmodium falciparum ,using a nano luciferase reporter read-out” (2022)
The whole screen tested about 150,000 compounds, of which about 540 (0.36%) showed an effect of 50% or more. Only a selection was taken, and strong results are over-represented in it overall.

tested on: Plasmodium falciparum; test: Primary screen in NF54 nanoGlo assay, in single point, at 2uM, 72h; a lower Z score goes with more inhibition; format: functional, Erythrocyte; settings: timepoint 72 hour

Structure (SMILES) | % Inhibition [%] | Z score
Cc1cc(N)n(-c2nc(-c3ccccc3)cc(=O)[nH]2)n1 | 35 | 0.14
N#Cc1cccc(S(=O)(=O)N2CCCCCCC2)c1 | 4 | -0.83
Cc1ccc(NC(=O)Cc2nnc(-c3cnccn3)o2)c(Cl)c1 | -12 | 1.25
CCCc1nnsc1C(=O)N1CCc2nc(NC(=O)OCC)sc2C1 | -5 | 1.08
Cn1cc(S(=O)(=O)NCc2cc(C3CC3)ncn2)cn1 | 16 | -2.16
COc1ccccc1CCNC(=O)c1ccccc1N1CCC(NS(=O)(=O)c2ccc(F)cc2)CC1 | 11 | -1.5
CC(C)ONC(=O)CCc1cccc(O)c1 | -11 | 1.21
Nc1ccc(-c2ccc(NC3CCCC3)nn2)cn1 | -16 | 1.48
Cc1ccc(-c2nccn3cc(C(=O)N4CCCCC4)nc23)cc1 | -2 | 0.32
Cc1n[nH]c(=O)c2c1cnn2-c1ccc(F)cc1 | 20 | -2.53
O=C1c2ccccc2C(=O)N1Cc1cnc(N2CCCCC2)s1 | 45 | 0.07
Cc1cc(C(=O)NC2(c3ncccn3)CCOCC2)c(C)s1 | -4 | 0.7
COc1ccc(Cl)cc1-c1c(N2CCCC2)cn[nH]c1=O | 1 | -0.09
C[C@@H](C(=O)OCc1cccc2cccnc12)N1CCOCC1 | -4 | 0.63
Cn1cccc1CN(C(=O)c1cc2ccccc2[nH]1)C1CC1 | -5 | 1
COc1cccc(C(=O)N2C[C@@H]3CC[C@H]2CN(Cc2c(C)noc2C)C3)c1 | 4 | -0.53
CC(C(=O)Nc1ccc(Cl)cn1)N1CCCC(c2ccn[nH]2)C1 (centres undefined) | 5 | -0.83
CN(c1cnn(C)c1)S(=O)(=O)c1ccccc1 | -12 | 1.93
Cn1nc(NC(=O)c2ccccc2)c2c1CCN(C(=O)C1CCC1)C2 | -10 | 0.86
COc1cccc(N2CCC(N3CCC4(CC3)CNC(=O)O4)CC2)c1 | -2 | 0.35
c1ccc(C2(c3ccccc3)O[C@@H](c3cccnc3)Nc3ccccc32)cc1 | -4 | 0.54

Structure (SMILES) | % Inhibition [%] | Z score
O=C(Nc1ccc(-c2onc3c2CCCC3)cc1)c1c(Cl)cc(Cl)cc1Cl | -2 | 0.3
CC(NCc1ccc(Br)c2cccnc12)C1CCOC1 (centres undefined) | -5 | 0.52
CN(C)c1noc(CN2CCc3ccc(F)cc3C2)n1 | 51 | -2.97
CCc1cnc(C)nc1N1CCC(N2CC(n3nc(C)cc3C)C2)CC1 | 6 | -1.11
Cc1ccc2c(c1)c(-c1ccccc1)c(-c1ccccc1)n2C[C@@H](O)CNCCCO | 1 | -0.17
COc1ccc(-c2nc3c(c(N4CCC[C@@H]4C)n2)CCOCC3)cc1 | -10 | 0.99
O=C(NCCCn1ccnc1)[C@@H]1Cc2c(ccc3ccccc23)O1 | 4 | -0.47
COc1ccccc1C(C)(C)c1noc([C@@]2(C)CCNC(=O)C2)n1 | -3 | 0.4
COc1cc(=O)n2c(c1C(=O)NC1CCN(Cc3ccccc3)CC1)CCCCC2 | -8 | 0.91
Cc1cc2c(NC(=O)N(Cc3ccsc3)CC(C)C)cccc2nn1 | -6 | 1.12
Cc1nn(-c2ccccn2)c(O)c1C(c1ccccc1)c1c(C)nn(-c2ccccn2)c1O | 96 | -9.38
O=C(COc1ccc(Br)cc1)Nc1ccc2c(c1)OCCCO2 | -9 | 0.79
Cc1c(C(=O)[C@H](C#N)c2nnc(N3CCOCC3)n2-c2ccccc2)nnn1-c1ccc(F)cc1 | -7 | 1.18
Nc1ncc(C(=O)N2CCC3(CCCC3)C2)s1 | 6 | -0.8
Cc1nc(O)nc(O)c1CN1CCOCC1 | -10 | 1.65
Cc1cccc(-n2c(=O)[nH]c3nc(N4CCCC4)ncc3c2=O)c1C | -4 | 0.62
COC1CCCC1NC(=O)Nc1ncc(Br)cc1C (centres undefined) | 74 | -9.34
O=C(Cc1ccc(F)cc1Cl)N[C@@H](Cc1ccncc1)C1CC(O)C1 (some centres undefined) | -6 | 1.08
COc1ccc(-c2cn3c(C(=O)N4CCNC(=O)C4)csc3n2)cc1F | -19 | 2.43
COc1ccc(CN2C[C@H]3CC[C@@H](C2)N(C(=O)c2nc(C)c[nH]2)C3)cc1 | -2 | 0.32
COC[C@H](NCCc1cc(F)cc2c1OCOC2)C1CC1 | 63 | -8.98

Structure (SMILES) | % Inhibition [%] | Z score
O=C(NCCN1CCOCC1)c1c[nH]c2ccc(Cl)cc2c1=O | 1 | -0.13
CN1CCN(c2cc(N3CCN(C(=O)Cc4ccccc4)CC3)ncn2)CC1 | -10 | 0.91
Cc1cnccc1NCCNC1CCN(c2ccc(Cl)cc2)CC1 | 99 | -17.94
Cc1cccc(CNC(=O)[C@H]2CCN(c3cn[nH]c(=O)c3)C2)c1 | -12 | 1.58
Cc1noc(C)c1CN1C[C@@H]2Oc3cc(F)ccc3C(=O)N(C)[C@@H]2C1 | 91 | -10.61
CCn1ccc(CNCCNc2ccncc2C)n1 | -3 | 0.68
Cc1c(-c2n[nH]c3c2CN(C(=O)c2csnn2)CC3)cccc1C(F)(F)F | -12 | 1.03
COc1ccnc(CN2CCC[C@H](c3nc(-c4ccccc4)c[nH]3)C2)c1OC | 69 | -7.6
Cc1ccccc1C(=O)N(Cc1ccc(F)cc1)c1cccc(CC(=O)NCCN2CCCC2)c1 | 6 | -0.6
O=C(c1ccc2c(c1)OCO2)N1CCn2c1nc1ccccc12 | 72 | -0.31
CN(C(=O)Cn1c(=O)n(C)c(=O)c2ccccc21)C1CCCCC1 | -1 | 0.19
CCn1cc(C#N)c(=O)c2cc(F)c(N3CCN(Cc4ccccc4)CC3)cc21 | 68 | -7.22
CCN1CCN([C@H]2CCN(c3cc(Cl)ccc3C#N)C2)CC1 | -9 | 1.34
COc1ccc(C(=O)Nc2ccc3nc(N4CCC(C)CC4)cc(C)c3c2)cc1OC | 7 | -1.1
CCC[N+]1(CC#C[C@@](O)(c2ccccc2)C2(C)CCCC2)CCCCC1 | 51 | -4.55
CCn1cc(-c2nc(-c3ccccc3C)no2)c(=O)c2cc(F)c(N3CCCCC3)cc21 | 51 | -3.9
NC1CCOC(C2CCCCN2S(=O)(=O)c2ccc(C(F)(F)F)s2)C1 (centres undefined) | 4 | -0.63
CCC1=Nc2ccccc2N=C(NC(=O)c2ccc(F)cc2)[C@H]1c1ccc(OC)c(OC)c1 | -11 | 1.75
CCN1CCN(c2cccc(NC(=O)c3ccc4[nH]c5ccccc5c(=O)c4c3)c2)CC1 | 92 | -9.25
c1ccc([C@@H]2CN(C3CC3)CC3(CCN(Cc4ccncc4)CC3)C2)cc1 | -1 | 0.23
Oc1cccc(CNc2cccc3cccnc23)c1 | 27 | -3.62

Structure (SMILES) | % Inhibition [%] | Z score
C[C@H](Nc1nc(N(C)C)nc2ccccc12)c1ccccc1 | -5 | 0.67
Cc1ccccc1Cn1cnc2c1c(=O)n(C1CCCC1)c(=O)n2-c1ccccc1 | -7 | 0.85
Cc1ccccc1S(=O)(=O)N1CCN(c2c(C)n(-c3ccccc3)c(=O)n(C)c2=O)CC1 | 36 | -0.1
C[N+]12CCCC[C@@H]1[C@H](COC(=O)c1ccccc1Cl)CCC2 (some centres undefined) | 7 | -0.65
CC(=O)N[C@H]1C[C@@H](c2cc(NCCCc3cccnc3)nc(C)n2)C1 | -15 | 2.91
CC1(C)COc2ccc(C(=O)N3CC[C@H](O)C3(C)C)cc21 | 19 | -2.22
CC(C)c1cc(=O)[nH]c(-n2nc(C3CC3)cc2NC(=O)c2ccc(F)cc2)n1 | 90 | -16.95
c1ccc(-c2nc(CN3CCCCCCC3)cs2)cc1 | -10 | 1.49
COc1ccc([C@@H](CC(=O)NCc2ccc(F)cc2)c2c[nH]c3ccccc23)c(OC)c1 | 3 | -0.42
CN1C(=O)C2(CCN(C(=O)CN3C(=O)OC(C)(C)C3=O)CC2)c2ccccc21 | -7 | 0.88
CC(C)(C)OC(=O)N1CCC2(CC1)NN=C1C=C(N3CCN(c4ccccc4F)CC3)N=CN12 | 50 | 1.26
O=C(Nc1cccc2cccnc12)c1csnn1 | 6 | -1.1
Cc1cc(N(C)C)ccc1NC(=O)CCN1C(=O)c2ccccc2N2C(=O)CC[C@]12C | 2 | -0.43
COc1nc(NCC[C@H]2CCCCN2C)ncc1F | 3 | -0.58
COc1ccc(C(CO)CNC2[C@@H]3CCC[C@@H]3C2(C)C)cc1 (some centres undefined) | 0 | -0.02
FC(F)(F)c1cccc(-c2cc(-c3csc(-c4ccccc4)n3)on2)c1 | 1 | -0.12
Cc1ccc(N2C(=O)C3C4C=CC(C4=C4CCCCC4)C3C2=O)cc1Cl (centres undefined) | -11 | 1.34
FC(F)(F)c1ccnc(Nc2ccc3c(c2)OCO3)n1 | -4 | 0.56
O=C(CNC(=O)NC1CC1)NCCc1cc(F)cc2c1OCOC2 | -2 | 0.2
